From PubChem BioAssay AID1159580 (chemical genetic matrix, 2015)
Hit rate of the full screen: of about 5,500 compounds, about 2,000 (36%) were called active. Another 18% or so got no clear call; they are omitted. No stated cut-off is given here; in the data, active means normalized growth mostly below about 0.91 (no sharp cut-off); inconclusive means no clear call, values can overlap the other calls; inactive means mostly above about 0.92. The list shows a part of the results.

Assay: chemical genetic growth profiling, strain panel (AID 1159580);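 further: tested at 20 µM; growth read once vehicle control cultures reached saturation at 30 °C; 1 = growth at the plate median or of vehicle wells; lower values mean less growth of the strain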
Conditions: growth OD
[1] = S. cerevisiae deletion strains, locus YJR075W, strain HOC1, active compounds read low
[2] = S. cerevisiae deletion strains, locus YMR263W, strain SAP30, active compounds read low
[3] = S. cerevisiae deletion strains, locus YMR307W, strain GAS1, active compounds read low
[4] = S. cerevisiae deletion strains, locus YNL322C, strain KRE1, active compounds read low

Measured: normalized growth

COc1ccccc1-c1cc(=O)c2c(OC)cccc2o1
inactive: S. cerevisiae deletion strains, locus YBR021W, strain FUR4, active compounds read low 0.99 | S. cerevisiae deletion strains, locus YBR229C, strain ROT2, active compounds read low 0.973 | S. cerevisiae deletion strains, locus YCL029C, strain bik1, active compounds read low 1 | S. cerevisiae deletion strains, locus YDL035C, strain GPR1, active compounds read low 0.953 | S. cerevisiae deletion strains, locus YDL074C, strain BRE1, active compounds read low 0.923 | S. cerevisiae deletion strains, locus YDL101C, strain DUN1, active compounds read low 0.966 | S. cerevisiae deletion strains, locus YDL185W, strain tfp1, active compounds read low 0.987 | S. cerevisiae deletion strains, locus YDR101C, strain arx1, active compounds read low 0.987 | S. cerevisiae deletion strains, locus YDR162C, strain NBP2, active compounds read low 0.95 | S. cerevisiae deletion strains, locus YDR318W, strain mcm21, active compounds read low 0.935 | S. cerevisiae deletion strains, locus YDR388W, active compounds read low 0.985 | S. cerevisiae deletion strains, locus YDR502C, strain sam2, active compounds read low 0.944 | S. cerevisiae deletion strains, locus YEL061C, strain CIN8, active compounds read low 0.977 | S. cerevisiae deletion strains, locus YER110C, active compounds read low 0.977 | S. cerevisiae deletion strains, locus YER155C, strain BEM2, active compounds read low 1.01 | S. cerevisiae deletion strains, locus YER167W, strain BCK2, active compounds read low 0.996 | S. cerevisiae deletion strains, locus YGL078C, strain dbp3, active compounds read low 0.983 | S. cerevisiae deletion strains, locus YGL086W, strain mad1, active compounds read low 0.99 | S. cerevisiae deletion strains, locus YGL248W, strain PDE1, active compounds read low 0.942 | S. cerevisiae deletion strains, locus YGR078C, strain PAC10, active compounds read low 0.938 | S. cerevisiae deletion strains, locus YGR135W, strain pre9, active compounds read low 0.915 | S. cerevisiae deletion strains, locus YGR252W, strain gcn5, active compounds read low 0.776 | S. cerevisiae deletion strains, locus YHR030C, strain SLT2, active compounds read low 0.991 | S. cerevisiae deletion strains, locus YHR079C, strain IRE1 (second series), active compounds read low 0.979 | S. cerevisiae deletion strains, locus YHR094C, strain hxt1, active compounds read low 0.996 | S. cerevisiae deletion strains, locus YHR129C, strain ARP1, active compounds read low 0.967 | S. cerevisiae deletion strains, locus YHR200W, strain rpn10, active compounds read low 0.98 | S. cerevisiae deletion strains, locus YIL066C, strain RNR3, active compounds read low 0.961 | S. cerevisiae deletion strains, locus YIL073C, strain SPO22, active compounds read low 0.931 | S. cerevisiae deletion strains, locus YIL125W, strain kgd1, active compounds read low 1.01 | S. cerevisiae deletion strains, locus YIR030C, strain dcg1, active compounds read low 0.969 | S. cerevisiae deletion strains, locus YJL134W, strain LCB3, active compounds read low 0.988 | S. cerevisiae deletion strains, locus YJL168C, strain set2, active compounds read low 0.971 | S. cerevisiae deletion strains, locus YJL187C, strain SWE1 (second series), active compounds read low 0.954 | S. cerevisiae deletion strains, locus YJR043C, strain POL32, active compounds read low 0.999 | [1] 0.987 | S. cerevisiae deletion strains, locus YKL009W, strain mrt4, active compounds read low 0.968 | S. cerevisiae deletion strains, locus YKL068W, active compounds read low 0.993 | S. cerevisiae deletion strains, locus YKL085W, strain MDH1 (second series), active compounds read low 0.982 | S. cerevisiae deletion strains, locus YKL085W, strain MDH1, active compounds read low 0.982 | S. cerevisiae deletion strains, locus YKL190W, strain CNB1, active compounds read low 0.972 | S. cerevisiae deletion strains, locus YKR001C, strain vps1, active compounds read low 0.916 | S. cerevisiae deletion strains, locus YLR039C, strain RIC1, active compounds read low 0.872 | S. cerevisiae deletion strains, locus YLR058C, strain SHM2, active compounds read low 0.96 | S. cerevisiae deletion strains, locus YLR102C, strain apc9, active compounds read low 0.988 | S. cerevisiae deletion strains, locus YLR262C, strain YPT6, active compounds read low 0.815 | S. cerevisiae deletion strains, locus YLR268W, strain sec22, active compounds read low 0.98 | S. cerevisiae deletion strains, locus YLR330W, strain CHS5, active compounds read low 0.976 | S. cerevisiae deletion strains, locus YLR342W, strain FKS1 (second series), active compounds read low 0.894 | S. cerevisiae deletion strains, locus YLR371W, strain rom2, active compounds read low 0.979 | S. cerevisiae deletion strains, locus YML016C, strain PPZ1, active compounds read low 0.983 | S. cerevisiae deletion strains, locus YML032C, strain rad52, active compounds read low 0.951 | S. cerevisiae deletion strains, locus YML124C, strain tub3, active compounds read low 0.983 | S. cerevisiae deletion strains, locus YMR078C, strain ctf18, active compounds read low 0.969 | S. cerevisiae deletion strains, locus YMR223W, strain ubp8, active compounds read low 0.916 | [2] 0.958 | [3] 0.72 | S. cerevisiae deletion strains, locus YNL067W, strain RPL9B, active compounds read low 0.982 | S. cerevisiae deletion strains, locus YNL153C, strain GIM3, active compounds read low 0.974 | S. cerevisiae deletion strains, locus YNL233W, strain BNI4, active compounds read low 0.922 | S. cerevisiae deletion strains, locus YNL250W, strain rad50, active compounds read low 0.999 | S. cerevisiae deletion strains, locus YNL271C, strain bni1, active compounds read low 0.969 | S. cerevisiae deletion strains, locus YNL298W, strain CLA4, active compounds read low 0.965 | [4] 0.978 | S. cerevisiae deletion strains, locus YNR052C, strain pop2, active compounds read low 0.958 | S. cerevisiae deletion strains, locus YOL006C, strain TOP1, active compounds read low 0.762 | S. cerevisiae deletion strains, locus YOL012C, strain htz1 1.44 | S. cerevisiae deletion strains, locus YOL147C, strain pex11, active compounds read low 0.975 | S. cerevisiae deletion strains, locus YOR061W, strain CKA2, active compounds read low 0.972 | S. cerevisiae deletion strains, locus YOR069W, strain VPS5, active compounds read low 0.982 | S. cerevisiae deletion strains, locus YOR136W, strain idh2, active compounds read low 1 | S. cerevisiae deletion strains, locus YOR144C, strain elg1, active compounds read low 0.996 | S. cerevisiae deletion strains, locus YOR316C, strain cot1, active compounds read low 0.992 | S. cerevisiae deletion strains, locus YPL241C, strain CIN2, active compounds read low 0.974 | S. cerevisiae deletion strains, locus YPR119W, strain clb2, active compounds read low 0.982 | S. cerevisiae deletion strains, locus YPR141C, strain kar3, active compounds read low 0.987 | S. cerevisiae deletion strains, locus YPR163C, strain tif3, active compounds read low 0.964 | S. cerevisiae deletion strains, locus YPR167C, strain met16, active compounds read low 0.969 | S. cerevisiae deletion strains, strain wtn01, active compounds read low 1 | S. cerevisiae strains, strain wild type, active compounds read low 0.975
active: S. cerevisiae deletion strains, locus YDL192W, strain arf1, active compounds read low 0.892 | S. cerevisiae deletion strains, locus YJL095W, strain BCK1, active compounds read low 0.773 | S. cerevisiae deletion strains, locus YLR418C, strain cdc73, active compounds read low 0.77 | S. cerevisiae deletion strains, locus YNL307C, strain MCK1, active compounds read low 0.88 | S. cerevisiae deletion strains, locus YOR184W, strain ser1, active compounds read low 0.837

COc1cccc(-c2cc(=O)c3ccccc3o2)c1N
active: S. cerevisiae deletion strains, locus YNL224C, strain SQS1, active compounds read low 0.907 | S. cerevisiae deletion strains, locus YOR083W, strain WHI5 (second series), active compounds read low 0.807
inactive: S. cerevisiae deletion strains, locus YAL040C, strain CLN3, active compounds read low 0.905 | S. cerevisiae deletion strains, locus YCL061C, strain MRC1 (second series), active compounds read low 1 | S. cerevisiae deletion strains, locus YDR363W, strain ESC2, active compounds read low 1.04 | S. cerevisiae deletion strains, locus YER002W, strain NOP16, active compounds read low 1.02 | [1] 0.992 | [2] 0.997 | [3] 0.992 | S. cerevisiae deletion strains, locus YNL175C, strain NOP13, active compounds read low 0.922 | S. cerevisiae deletion strains, locus YNL197C, strain WHI3, active compounds read low 0.937 | [4] 1.01 | S. cerevisiae deletion strains, locus YPL055C, strain LGE1, active compounds read low 1.01
